Measured values taken from PubChem BioAssay (EPA / NIEHS).
Results filed as inconclusive are left out. Activity calls are given as the source filed them. How the source made its calls: active means hit-call score of the fitted dose curve at least 0.9, where 1 is the maximum; inconclusive means response in the unintended direction; inactive means score below 0.9.

Key:
[1] = biological target: human AKT serine/threonine Kinase 2 (AKT2), AKT2 (gene 208) (UniProt P31751); test: NVS_ENZ_hAKT2: NovaScreen (NVS) Enzymatic Assay for human AKT serine/threonine Kinase 2 (AKT2) (AID 2283141)
Chain of human AKT serine/threonine Kinase 2 (AKT2), AKT2 (gene 208) (P31751 whole entry, looked up): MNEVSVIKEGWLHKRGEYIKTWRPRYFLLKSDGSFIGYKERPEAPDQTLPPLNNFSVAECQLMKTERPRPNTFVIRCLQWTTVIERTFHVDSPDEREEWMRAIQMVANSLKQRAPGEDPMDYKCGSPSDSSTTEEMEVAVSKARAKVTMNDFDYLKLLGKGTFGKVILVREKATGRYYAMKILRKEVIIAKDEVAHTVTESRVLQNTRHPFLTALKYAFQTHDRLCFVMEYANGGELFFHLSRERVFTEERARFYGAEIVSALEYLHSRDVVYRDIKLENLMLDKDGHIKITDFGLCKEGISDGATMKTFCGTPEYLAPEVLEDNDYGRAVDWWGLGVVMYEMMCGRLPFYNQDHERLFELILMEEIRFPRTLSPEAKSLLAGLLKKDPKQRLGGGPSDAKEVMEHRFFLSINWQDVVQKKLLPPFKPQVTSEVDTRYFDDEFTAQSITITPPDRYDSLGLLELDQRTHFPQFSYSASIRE
Description: (§1) NVS_ENZ_hAKT2 is a biochemical, single-readout assay that uses extracted gene-proteins in a cell-free assay. Measurements were taken 1 hour after chemical dosing in a 384-well plate.NVS_ENZ_hAKT2 is one of one assay component(s) measured or calculated from the NVS_ENZ_hAKT2 assay. It is designed to make measurements of enzyme activity, a form of enzyme reporter, as detected with fluorescence intensity signals by Fluorescence and electrophoretic mobility shift technology.Data from the assay component NVS_ENZ_hAKT2 was analyzed into 1 assay endpoint. This assay endpoint, NVS_ENZ_hAKT2, was analyzed in the positive analysis fitting direction relative to DMSO as the negative control and baseline of activity. Using a type of enzyme reporter, loss-of-signal activity can be used to understand changes in the enzymatic activity as they relate to the gene AKT2. Furthermore, this assay endpoint can be referred to as a primary readout, because this assay has produced multiple assay endpoints where this one serves a enzymatic activity function. To generalize the intended target to other relatable targets, this assay endpoint is annotated to the kinase intended target family, where the subfamily is serine/threonine kinase. […]

CDK2 (gene 1017) = CDK2 (gene 1017) (UniProt P24941); test: NVS_ENZ_hCDK2: NovaScreen (NVS) Enzymatic Assay for human Cyclin-Cependent Kinase 2 (CDK2) (AID 2283144)
Description: as §1, with “NVS_ENZ_hCDK2” for “NVS_ENZ_hAKT2”, “plate.NVS_ENZ_hCDK2” for “plate.NVS_ENZ_hAKT2”, “NVS_ENZ_hCDK2,” for “NVS_ENZ_hAKT2,”, “CDK2.” for “AKT2.”

[2] = biological target: human Caspase 4 (CASP4), CASP4 (gene 837) (UniProt P49662); test: NVS_ENZ_hCASP4: NovaScreen (NVS) Enzymatic Assay for human Caspase 4 (CASP4) (AID 2283143)
Chain of human Caspase 4 (CASP4), CASP4 (gene 837) (P49662 whole entry, looked up): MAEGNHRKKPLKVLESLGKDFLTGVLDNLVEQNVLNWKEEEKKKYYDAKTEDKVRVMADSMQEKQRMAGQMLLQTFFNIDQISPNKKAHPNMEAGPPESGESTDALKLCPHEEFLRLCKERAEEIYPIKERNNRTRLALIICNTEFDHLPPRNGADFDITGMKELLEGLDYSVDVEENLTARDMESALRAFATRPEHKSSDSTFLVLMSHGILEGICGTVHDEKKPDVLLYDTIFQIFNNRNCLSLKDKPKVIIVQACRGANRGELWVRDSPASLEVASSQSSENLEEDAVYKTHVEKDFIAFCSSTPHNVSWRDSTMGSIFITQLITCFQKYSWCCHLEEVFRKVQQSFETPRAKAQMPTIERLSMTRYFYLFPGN
In short: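 The cell-free assay used E. coli-expressed enzyme with a fluorogenic substrate, read 2 h after dosing. Signal loss was scored versus DMSO. Screening was in duplicate at 25 uM, then singleton concentration-response up to 50 uM.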

**Q.** With N#C[C@@H]1CC(F)(F)CN1C(=O)CNC1CC2CCC(C1)N2c1ncccn1 (stereo partly specified) as the molecule, how does the outcome [1] read?
**A.** Its outcome is “inactive”.

**Q.** Which results are given for CCCCCCCCCCCCc1ccccc1S(=O)(=O)O?
**A.** AC50 [1]: 40.2 µM (active); outcome (CDK2 (gene 1017)): inactive

**Q.** Oc1cc2ccccc2c2ccccc12 was tested. Which outcome [2] did it give?
**A.** Its outcome is “inactive”.

**Q.** Which outcome [2] does the source give for Cc1oc(-c2ccccc2)nc1CCOc1ccc(C[C@H](Nc2ccccc2C(=O)c2ccccc2)C(=O)O)cc1 here?
**A.** The outcome was “inactive”.

**Q.** Which outcome (CDK2 (gene 1017)) does the source give for O=C(O)Cc1cc(I)c(Oc2cc(I)c(O)c(I)c2)c(I)c1 here?
**A.** Its outcome is “inactive”.
